# Bioassay records from PubChem BioAssay.
# Sampled rows, rich in hits. Any-hit rate of the full collection: about 7.8%.
# MARV entry inh: blocks Marburg virus binding to or entry into cells | AID 540276 | 300,000 tested, 1.8% active | Potency, µM (highest dose often 37.8 µM), for inactives: at the highest dose activity change, negative = inhibition, actives largely listed as inhibitors | Marburg virus pseudotyped entry inhibition, cell reporter; calls by dose curve; tested in HEK293 cells; further: potency means the concentration at half of the fitted maximal effect
# LASV entry inh: inhibitors of Lassa virus binding or cell entry | 300,000 tested, 1.2% active | Lassa virus pseudotype entry inhibition, cell reporter | AID 540256 | Potency, µM (highest dose often 37.9 µM), for the others: at the highest dose activity change, negative = inhibition, hits mostly inhibitors; calls by dose curve; tested in HEK293 cells; further: potency means the concentration at half of the fitted maximal effect; nearly all actives have a fitted effect of over 50% in size
# VACV Venus inh: inhibitors of vaccinia virus (Venus reporter) | Vaccinia virus Venus reporter expression, fluorescence | Potency, µM (top dose mostly 36.5 µM), inactives show at the highest dose activity change, negative = inhibition, usual class: inhibitors | 330,000 tested, 0.46% active | AID 720580; calls by dose curve; tested in A549 cells; further: potency means the concentration at half of the fitted maximal effect; nearly all actives have a fitted effect of over 30% in size
# HCMV inh: human cytomegalovirus inhibition. HFF cells, HCMV-luciferase reporter, 72 h; active compounds read low. activity change, negative = inhibition, % at 57.5 µM. 410,000 tested, 4.5% active. AID 1259415; in the data active means activity change below about -60%; inconclusive means no clear call, values can overlap the other calls; inactive means above about -39%
#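 Inhibition of viral replication was scored as loss of reporter luminescence in HFFs infected with HCMV-luciferase (MOI 1 PFU/cell) for 72 h; compounds tested at 2 doses, normalized to buffer and Salinomycin controls.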
# Vaccinia mCherry: vaccinia inhibition (mCherry reporter); Potency, µM (doses to about 36.5 µM), without a hit: at the highest dose activity change, negative = inhibition, actives largely listed as inhibitors; 310,000 tested, 0.63% active; Vaccinia virus mCherry reporter infection, fluorescence; calls by dose curve; tested in A549 cells; further: potency means the concentration at half of the fitted maximal effect; nearly all actives have a fitted effect of over 35% in size
# HCV inh: HCV inhibition. 340,000 tested, 3.4% active. Huh7.5.1 HCVcc-Cre infection, luciferase reporter, 44 h. Potency, µM (series often up to 41.8 µM), for inactives: at the highest dose activity change, negative = inhibition, actives largely listed as inhibitors; active means well fitted inhibition curve with a large enough effect; inconclusive means small, poorly fitted or top-dose-only effect, or another doubt; inactive means no such curve, though single readings can be large or run the other way; further: potency means the concentration at half of the fitted maximal effect
#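 Antiviral activity was scored by luciferase reporter output from cells infected with HCVcc-Cre (~0.5 moi) in presence of compound, 44 h infection period, cells seeded 1,000/well 4 h prior.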
# * marks the source's active call; other numbers are inactive results; i = inactive; ? = inconclusive; / = no result shown; ! = repeats disagree; [ ] = dose if it differs, or a comment. On the % scale 0 is the no-effect control and ±100 the full control effect.
SMILES,MARV entry inh,LASV entry inh,VACV Venus inh,HCMV inh,Vaccinia mCherry,HCV inh
O=C(c1ccc(-c2ccccc2)cc1)N1CCN(c2nc3ccccc3o2)CC1,/,/,-4%,24,i,20%
CC(=O)C1=C(c2ccc(C)cc2)N(C(C)=O)n2c(nnc2-c2ccccc2)S1,/,-7%[46.1 µM],-13%,39,-21%,/
COc1cccc(COc2cc(-n3cnc4ccccc43)sc2C(N)=O)c1,/,5µM*,/,/,/,/
Cc1nc2ccccc2c(=O)n1/N=C/c1cc(Br)ccc1O,?,-21%[46.1 µM],-25%,23,?,?
Cc1ccc(S(=O)(=O)n2c(N)nc3ccccc32)cc1,-3%[46.1 µM],-26%[46.1 µM],-25%,33,-26%,?
CC(C)C1(C)C(=O)N=C2C3=C(CCCC3)C(=O)N21 (stereo not drawn),17%[46.1 µM],/,/,/,/,/
CC(C)COc1ccc(C(=O)NC(CC(C)C)C(=O)O)cc1 (stereo not drawn),27%,4%,1%,-6,-8%,24%
COc1ccc(/C=N/NC(=O)CCSc2nc3ccccc3s2)cc1OC,-15%,-6%,/,-7,/,10µM*
Oc1ccc(Br)cc1CNc1cccc2cccnc12,?,?,-16%,-62*,?,14%
COc1ccc(C2NN=C(c3c[nH]c4ccccc34)C2O)cc1 (stereo not drawn),/,/,1%,115,-3%,11µM*
COc1ccc(-c2nc(-c3ccc(Br)o3)no2)cc1OC,/,/,-24%,-4,-17%,?
COc1ccc(Cn2c(-c3ccc(Br)cc3)c[n+]3ccccc23)cc1,/,/,/,-97*,/,-11%
CC1CCc2c(sc3nnn(Cc4ccccc4)c(=O)c23)C1 (stereo not drawn),1%[46.1 µM],-5%[46.1 µM],8%,0,-11%,/
O=C(Cn1c(SCCOc2ccccc2)nc2ccccc21)N1CCOCC1,-2%[46.1 µM],14%[46.1 µM],-3%,1,-7%,/
Fc1ccc(-c2nnn(Cc3ccccc3Cl)n2)cc1,?,?,-2%,5,i,2µM*
CCOC(=O)c1c(C)oc2ncnc(NCCCN3CCN(c4cc(C)ccc4C)CC3)c12,/,-5%[46.1 µM],-17%,-2,-20%,/
COC(=O)c1c(OCc2ccccn2)cc(=O)n2c1CCN(C(=O)c1cc(C(C)C)nn1C)CC2,/,/,0%,/,i,/
CCc1cccc(CC)c1NC(=O)COC(=O)c1cccc(S(=O)(=O)N2CCc3ccccc3C2)c1,?,?,-2%,-21,i,8%
NC(=O)c1nsc(C(=O)N(c2ccccc2F)C(C(=O)NCc2ccccc2)c2ccc(O)cc2)c1N (stereo not drawn),-22%[46.1 µM],/,-13%,-8,-18%,?
CC(=O)N1CC(C)Sc2ccc(S(=O)(=O)NC(C)c3ccccc3)cc21 (stereo not drawn),/,/,-6%[7.34 µM],-72*,-8%[7.34 µM],?
C[C@H]1[C@@H](NS(=O)(=O)Cc2ccccc2)CC[C@@]23CCCN2C(=O)CCC[C@@H]13,/,/,/,5,/,/
Cc1nc(-c2ccccc2)sc1-c1ccc(SCC(=O)NCc2ccc(F)cc2)nn1,/,-5%[46.1 µM],?,1,i,/
CCOC(=O)c1ccccc1NC(=O)c1cc2ccc3cccnc3c2[nH]1,/,?,-18%,?,-12%,/
CC12CCC(=O)N1C(C(=O)Nc1cc(Cl)ccc1N1CCCC1)CS2 (stereo not drawn),?,9%,-14%,0,i,8.9µM*
CCCCCCN1C[C@H](O)[C@@H](n2cc(-c3ccc(F)cc3)nn2)C[C@H]1c1ccccc1,/,16µM*,/,/,/,/
SMILES,MARV entry inh,LASV entry inh,VACV Venus inh,HCMV inh,Vaccinia mCherry,HCV inh
Cc1[nH]c2ccccc2c1C1=CC(=O)C=CC1=O,?,?,-25%,-30,-4%,?
COc1cccc(C(=O)NC(c2ccc(Cl)cc2)c2cc(Cl)c3cccnc3c2O)c1 (stereo not drawn),/,?,?,?,10µM*,/
CCCOc1ccc(C(=O)N(Cc2cccs2)c2ccc(C)cc2)cc1,-7%[46.1 µM],-19%[46.1 µM],3%,5,-7%,/
N#CC1=C2N=C(N)c3ccccc3N2C2=C(C(=O)CCC2)C1c1ccc(Cl)cc1 (stereo not drawn),-30%,?,-15%,-91*,-17%,?
Cc1oc(-c2ccccc2Cl)nc1CS(=O)(=O)CC(=O)NC(C)CCc1ccccc1 (stereo not drawn),?,-16%[46.1 µM],-15%,-18,-22%,/
O=C(c1ccc(-c2ccc([N+](=O)[O-])cc2)o1)N1CCCCC1,3%,-27%,/,17,/,-6%
Fc1cnc(N/N=C/c2ccc(-c3ccc(Br)cc3)o2)nc1N1CCOCC1,0%[46.1 µM],5%[46.1 µM],-14%,5,i,16%
O=C1C=C(c2cccs2)C[C@H](c2ccccc2)[C@H]1n1nnc([N+](=O)[O-])n1,1.3µM*,?,?,-80*,?,?
COc1cc(Nc2ncc3c(C)nc(-c4cccc(C(F)(F)F)c4)n3n2)cc(OC)c1OC,/,10µM*,/,/,/,/
COc1ccc(OC)c(CCNC(=O)c2cc3c(-c4ccccc4F)nn(C)c3s2)c1,?,?,?,-90*,?,/
CC(C)(C)C1CCc2nc(NC(=O)c3cccc(Cl)c3)sc2C1 (stereo not drawn),?,1%[46.1 µM],-13%,-90*,0%,/
Cc1cccc(N2CCN(c3ccc(C(=O)O)cc3NC(=O)c3cccc(Cl)c3)CC2C)c1 (stereo not drawn),/,?,-2%,7,-8%,/
CCc1ccc2occ(CC(=O)Nc3sc4c(c3C(=O)OC)CCC4)c2c1,?,?,-4%,-13,-6%,/
COCCCN=C1NN=C(c2cc(C)n(-c3ccccc3)c2C)CS1,-2%[46.1 µM],-21%[46.1 µM],-3%,-36,?,?
CCSc1ncnc2sc3c(c12)CCC3,14%,14%,/,-4,/,25µM*
CCCCOc1cccc(-c2nnc(NC(=O)CSc3ccc(C)cc3)s2)c1,2%,0.32µM*,-4%,-86*,-13%,13%
Cc1c(CCNS(=O)(=O)c2ccccc2)sc2nc(-c3ccc(Cl)cc3)nn12,/,?,?,-75*,?,/
O=C(NC1CC(=O)N(c2cccc(F)c2)C1)C(c1ccccc1)c1ccccc1 (stereo not drawn),/,0%[46.1 µM],-9%,?,-4%,/
CCOC(=O)c1c(-c2ccccc2)oc2ccc(OCc3ccccc3Br)cc12,/,5%[46.1 µM],-2%,19,-9%,/
